CASP6 VEID inh – caspase-6 (human) enzyme inhibition | P55212 | AID 686996 | inhibition, % at 12.5 µM | 350,000 tested, 0.53% active | purified caspase-6, Z-VEID-R110 cleavage fluorescence;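 active = mean inhibition across replicates at least about 35%, with every replicate also reaching that limit, limit read from the data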;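 note: 0% = median of neutral control wells and 100% = no fluorescence left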
Target sequence (P55212 24-179 limits assumed): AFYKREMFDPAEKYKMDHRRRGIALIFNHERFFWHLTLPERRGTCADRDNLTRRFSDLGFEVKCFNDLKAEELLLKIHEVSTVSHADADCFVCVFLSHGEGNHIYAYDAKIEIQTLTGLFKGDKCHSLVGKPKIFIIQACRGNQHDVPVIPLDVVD
Target sequence (P55212 194-293 limits assumed): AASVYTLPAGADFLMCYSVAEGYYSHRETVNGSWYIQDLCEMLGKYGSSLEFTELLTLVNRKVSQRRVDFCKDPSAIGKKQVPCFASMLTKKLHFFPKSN
ERAP1 HTS inh – ERAP1 (human) enzyme inhibition; AID 652197; 340,000 tested, 0.15% active; recombinant ERAP1, Leu-AMC fluorescence, 60 min; inhibition, % at 10.7 µM;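 active = mean replicate inhibition of at least 30%, or all replicates individually reaching that 30% level; inactive = mean below 30% and not every replicate reaching it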;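 note: 0% = neutral control wells and 100% = L-leucinethiol positive control wells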
INS-1E GSIS act – GLuc luminescence reporter in INS-1E cells, primary screen for activators of glucose-dependent secretion of insulin | INS-1E GLuc reporter insulin secretion, 2-3 h | 370,000 tested, 0.61% active | activation, % at 16.6 µM;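 active = lowest replicate activation of at least 40%, so every replicate reaches that level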;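 note: 0% = median of neutral control wells and 100% = median of IBMX positive control wells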
SIRT5 inh – inhibitors of human sirtuin-5 desuccinylase | Q9NXA8 | Purified SirT5, succinyl-peptide AMC, trypsin-coupled fluorescence | 330,000 tested, 1.1% active | AID 652115 | inhibition, % at 15 µM; in the data active = inhibition above about 15%
FGF22 binding – shifts melting point of recombinant human FGF22; Q9HCT0; recombinant FGF22 thermal shift, SYPRO orange fluorescence; percent of sucrose octasulfate shift, DMSO zero; activity (Tm shift, normalised), % at 9.99 µM; 340,000 tested, 1.5% active; AID 651658;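 active = mean Tm shift, scaled 0 neutral to 100 positive control, at about 1.3% or above, every replicate too, limit read from the data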
Target sequence (Q9HCT0 whole entry, looked up): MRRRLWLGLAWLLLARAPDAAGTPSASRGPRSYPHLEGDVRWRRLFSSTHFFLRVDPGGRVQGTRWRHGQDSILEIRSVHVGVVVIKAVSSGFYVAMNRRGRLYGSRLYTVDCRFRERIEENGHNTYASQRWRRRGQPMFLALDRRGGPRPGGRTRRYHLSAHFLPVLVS
Numbers without * were called inactive. Shown are actives, neighbours in structure and some others; about 3.3% of the full set was active somewhere.

`C[C@H](CO)N1C[C@H](C)[C@@H](CN(C)Cc2ccc3c(c2)OCO3)OCCCC[C@H](C)Oc2ccc(NS(=O)(=O)c3cn(C)cn3)cc2C1=O` gave INS-1E GSIS act 5 and FGF22 binding 0.
For Cn1cc(CN2CCN(CCc3ccccc3)C(CCO)C2)cn1 (stereo unspecified) the results were CASP6 VEID inh -5, ERAP1 HTS inh -2, INS-1E GSIS act 9, SIRT5 inh 0 and FGF22 binding 44*.
`Cc1ccc(C(=O)N2CCN3C(=O)c4ccccc4C23c2ccccc2)cc1` (stereo unspecified) gave CASP6 VEID inh -4, ERAP1 HTS inh -6, INS-1E GSIS act 42*, SIRT5 inh 2 and FGF22 binding 0.
For CCN(Cc1ccccc1)C(=O)CSc1nc(C)cc(=O)[nH]1 the results were CASP6 VEID inh 2, ERAP1 HTS inh 0, INS-1E GSIS act -10, SIRT5 inh 22* and FGF22 binding 42.
For C[C@H](CO)N1C[C@H](C)[C@@H](CN(C)Cc2ccccc2)Oc2cc(C3=CCCC3)ccc2S1(=O)=O the results were CASP6 VEID inh 0, ERAP1 HTS inh 0, INS-1E GSIS act 3, SIRT5 inh 17* and FGF22 binding 0.
O=C(C[C@H]1CC[C@@H]2[C@H](COC[C@@H](O)CN2CC2CCCC2)O1)NCc1ccc(Cl)cc1 was read as CASP6 VEID inh 3, ERAP1 HTS inh -3, INS-1E GSIS act -5 and SIRT5 inh 0.
`COC(=O)CSc1ncnc2scc(-c3ccccc3)c12` gave CASP6 VEID inh -2, INS-1E GSIS act 60*, SIRT5 inh -2 and FGF22 binding 1.
COCC#Cc1cnc2c(c1)C(=O)N([C@@H](C)CO)C[C@@H](C)[C@@H](CN(C)C(=O)c1ccc(F)cc1)O2 was read as CASP6 VEID inh 0, ERAP1 HTS inh 1, INS-1E GSIS act -14, SIRT5 inh 31* and FGF22 binding 0.
O=C([C@H]1[C@H](CO)[C@H]2Cn3c(cccc3=O)[C@@H]1N2S(=O)(=O)c1ccccc1F)N1CCOCC1 was read as CASP6 VEID inh 4, ERAP1 HTS inh -1, INS-1E GSIS act 2, SIRT5 inh -1 and FGF22 binding 0.
Screening COc1ccc(S(=O)(=O)Nc2ccc3c(c2)C(=O)N([C@H](C)CO)C[C@H](C)[C@@H](CN(C)Cc2ccncc2)OCCCC[C@H](C)O3)cc1 returned CASP6 VEID inh 0, ERAP1 HTS inh 0, INS-1E GSIS act -4, SIRT5 inh -3 and FGF22 binding 0.
For CN(C)c1ccc2c(c1)[C@H]1C[C@H](CC(=O)NCc3ccc(Oc4ccccc4)cc3)O[C@H](CO)[C@H]1O2 the results were CASP6 VEID inh -3, ERAP1 HTS inh -1, INS-1E GSIS act 7, SIRT5 inh 21* and FGF22 binding 0.
CC(=Cc1ccccc1)C=C1SC(=S)N(CCCC(=O)Nc2ccc(C(=O)O)cc2)C1=O was read as CASP6 VEID inh 41*, INS-1E GSIS act -24, SIRT5 inh 27* and FGF22 binding 0.
For CN1CCN(S(=O)(=O)c2cccc(C(=O)N3CCN(c4ccccc4F)CC3)c2)CC1 the results were CASP6 VEID inh 15, ERAP1 HTS inh 4, INS-1E GSIS act 9, SIRT5 inh -4 and FGF22 binding 0.
`COc1ccc(N2CCN(C(=O)CSc3ccc(C)cc3)CC2)cc1` gave CASP6 VEID inh -1, ERAP1 HTS inh 1, INS-1E GSIS act -9, SIRT5 inh -4 and FGF22 binding 44*.
`COc1ccccc1NC(=O)CN(Cc1ccco1)C(=O)c1ccc(N2CCCC2=O)cc1` gave CASP6 VEID inh 2, ERAP1 HTS inh 2 and FGF22 binding 44*.
`COc1ccc(C(=O)Nc2ccc(C(F)(F)F)n(C)c2=O)cc1` gave CASP6 VEID inh -2, ERAP1 HTS inh 3, INS-1E GSIS act 4, SIRT5 inh 0 and FGF22 binding 44*.
C[C@@H]1CN([C@H](C)CO)S(=O)(=O)c2ccc(C#CC(C)(C)O)cc2O[C@@H]1CN(C)C(=O)C1CCCCC1 was read as CASP6 VEID inh 0, ERAP1 HTS inh -1, INS-1E GSIS act 2, SIRT5 inh -1 and FGF22 binding 0.
For CCOC(=O)Cn1c2[n+](c3ccccc31)CC(O)CS2 (stereo unspecified) the results were CASP6 VEID inh -4, ERAP1 HTS inh 78*, INS-1E GSIS act 47, SIRT5 inh 0 and FGF22 binding 0.
`CS/C(=N\S(=O)(=O)c1cccs1)Nc1ccc(F)c(Cl)c1` gave CASP6 VEID inh 5, ERAP1 HTS inh 1, INS-1E GSIS act -21, SIRT5 inh -4 and FGF22 binding 1.3*.
`CCOC(=O)COc1cccc2c(=O)n(CC(=O)N3CCCc4ccccc43)ccc12` gave CASP6 VEID inh 1, ERAP1 HTS inh 2, INS-1E GSIS act -7, SIRT5 inh -2 and FGF22 binding 0.
Screening Cc1ccc([N+](=O)[O-])cc1S(=O)(=O)Nc1ccc(C(=O)N2CCN(C(=O)c3ccco3)CC2)cc1 returned CASP6 VEID inh 54*, ERAP1 HTS inh -1, INS-1E GSIS act -1, SIRT5 inh 2 and FGF22 binding 0.
Screening O=C1CN(S(=O)(=O)c2cccc(F)c2)C[C@@H]2[C@H](c3ccc(-c4ccccc4)cc3)[C@H](CO)N12 returned CASP6 VEID inh 0, ERAP1 HTS inh -2, INS-1E GSIS act 5 and SIRT5 inh 3.
For CC(C)CC#Cc1ccc2c(c1)O[C@H](CN(C)C(=O)NC1CCCC1)[C@H](C)CN([C@@H](C)CO)S2(=O)=O the results were CASP6 VEID inh -2, ERAP1 HTS inh 2, INS-1E GSIS act -16, SIRT5 inh 4 and FGF22 binding 0.
C[C@H]1CN([C@@H](C)CO)S(=O)(=O)c2ccc(C3=CCCCC3)cc2O[C@H]1CN(C)S(=O)(=O)c1ccc(F)cc1 was read as CASP6 VEID inh -1, ERAP1 HTS inh 3, INS-1E GSIS act -9, SIRT5 inh 27* and FGF22 binding -1.
For O=C(NC[C@H]1N[C@H](CO)[C@H]1c1ccccc1)C1CC1 the results were CASP6 VEID inh -2, ERAP1 HTS inh 1, INS-1E GSIS act 4, SIRT5 inh 7 and FGF22 binding 0.
OC(c1ccccc1)(c1nc(-c2cccc(C(F)(F)F)c2)cs1)C(F)(F)F (stereo unspecified) was read as CASP6 VEID inh 7, ERAP1 HTS inh -1, INS-1E GSIS act 106*, SIRT5 inh 3 and FGF22 binding 0.
CCC/C=C/c1ccc(CN2C(CC(C)C)C(=O)N(Cc3cn(CCC4OCCCO4)nn3)CCS2(=O)=O)cc1 (stereo unspecified) was read as CASP6 VEID inh 1, ERAP1 HTS inh -4, INS-1E GSIS act -7, SIRT5 inh -1 and FGF22 binding 0.
Cc1ccc(Nc2nc(N)c([N+](=O)[O-])c(N3CCCC(C)C3)n2)cc1C (stereo unspecified) was read as INS-1E GSIS act 60*.
`CCC(=O)N(C)C[C@@H]1Oc2ncc(C#Cc3ccncc3)cc2C(=O)N([C@@H](C)CO)C[C@@H]1C` gave CASP6 VEID inh -1, ERAP1 HTS inh 36*, INS-1E GSIS act 1, SIRT5 inh -1 and FGF22 binding 0.
For COc1ccc(NC(=O)N(C)C[C@@H]2Oc3cc(C#CCN(C)C)ccc3S(=O)(=O)N([C@@H](C)CO)C[C@H]2C)cc1 the results were CASP6 VEID inh 0, ERAP1 HTS inh 1, INS-1E GSIS act 3, SIRT5 inh -2 and FGF22 binding 0.
Cc1ccc(SCCC(=O)N2CCCC2)cc1 was read as INS-1E GSIS act 16.

Assay outcomes (PubChem)
